Results filed as inconclusive are left out. Unmarked numbers belong to inactive results. The call rests on the fitted dose curve; in most records, active means well fitted activation curve with a large enough effect in the signal ratio in the repeat runs (not every such curve was filed as active); inconclusive means weak or mixed curves; inactive means flat fitted curve, though single readings scatter; the % refers to the signal ratio.
Assay: qHTS assay to identify small molecule agonists of the hypoxia (HIF-1) signaling pathway (AID 1224846)
Settings: HRE-bla ME-180 cells, beta-lactamase ratio, 17 h; series mostly up to 76.8 µM; activation: at the top concentration
Source text: U.S. Tox21 Program National Center for Advancing Translational Sciences [NCATS] NIH Chemical Genomics Center [NCGC] U.S. Environmental Protection Agency [EPA] National Institutes of Environmental Health Sciences [NIEHS] National Toxicology Program [NTP] U.S. Food and Drug Administration [FDA] Tox21 Assay Overview: Hypoxia-inducible factor-1 (HIF-1) is the major hypoxia-regulated transcription factor that controls cellular responses to low oxygen concentration. HIF-1 is composed of two subunits: hypoxia responsive HIF-1-alpha and constitutively expressed HIF-1-beta, which is also known as aryl hydrocarbon receptor nuclear translocator. During hypoxic conditions, HIF-1-alpha heterodimerizes with HIF-1-beta and translocates into the nucleus where the HIF-1 complex binds to the hypoxia-response element (HRE) and activates expression of target genes such as VEGF (vascular endothelial growth factor). The HIF-1 pathway is essential to normal growth and development, and is involved in the pathophysiology of cancer, inflammation, and ischemia. Using a beta-lactamase reporter-gene under control of the hypoxia response element, a cell-based assay [CellSensor(TM) HRE-bla ME-180 from Life Technologies, Carlsbad, CA] was used to measure hypoxia-induced signaling. Tox21 10K library compounds were measured for their ability to induce the reporter gene activity.
Tox21 Assay Protocol Summary: HRE-bla ME-180 cells were dispensed at 2,000 cells per well in 6 uL of assay medium containing 0.5% dialyzed FBS into black wall/clear-bottom 1536-well plates using a Multidrop Combi (Thermo Scientific, Waltham, MA) dispenser. After the assay plates were incubated at 37C and 5% CO2 for 5 hrs, 23 nL of compounds dissolved in DMSO, positive controls or DMSO only was transferred to each well of the assay plate using a Pintool station (Kalypsys, San Diego, CA). The assay plates were incubated at 37C and 5% CO2 for 17 hrs. One uL of LiveBLAzerTM B/G FRET substrate (CCF4-AM) (Life Technologies) was added to each well using a Flying Reagent Dispenser (Aurora Discovery, San Diego, CA).
With `C=CCn1cc[n+](C)c1` the “activation” value was -0.163%. In the case of `C=C(C)C(=O)OCCOC1CC2CC1C1C=CCC21` (stereo not given), the “activation” value is reported as 0.0441%. In the case of `C[Si](C)(C)O[Si](O)(O)O`, the “activation” value is reported as 0.0566%. With `CCCCCCCCCCCC(C)=O` the “activation” value was -0.391%. For `N=C(N)N`, the “activation” value was 1.99% [at 35.5 µM]. In the case of `C/C(=N\O)c1ccc(OCC(=O)N2CCCCC2)cc1`, the “activation” value is reported as 0.213% [at 35.5 µM]. In the case of `CN(C)CCc1c[nH]c2ccc(C[C@H]3COC(=O)N3)cc12`, the “activation” value is reported as -1.51% [at 35.5 µM]. In the case of `COC(=O)c1ccccc1Cl`, the “activation” value is reported as -1.47%. With `CCc1ncc(C)[nH]1` the “activation” value was -0.527%. For `O=C1CCCc2c(O)cccc21`, the “activation” value was -0.31% [at 35.5 µM]. In the case of `CC(=O)c1ccc(O)c(C(N)=O)c1`, the “activation” value is reported as -0.626% [at 35.5 µM]. With `CCCCCCCCCCCCCCCC/C=C/C1CC(=O)OC1=O` (stereo not given) the “activation” value was -0.186% [at 35.5 µM]. In the case of `c1coc(Cn2cccc2)c1`, the “activation” value is reported as -0.715%. For `Cc1cc(O)c(Cl)cc1C`, the “activation” value was -0.833%. In the case of `NNC(=O)CCCCC(=O)NN`, the “activation” value is reported as 0.581%. For `CCNC(=O)C(C)OC(=O)Nc1ccccc1` (stereo not given), the “activation” value was -1.26%. With `Cc1ccccc1OCC(=O)O` the “activation” value was -0.543%. In the case of `CCCCCCCCCCCCCCBr`, the “activation” value is reported as 0.0103%. For `CCCCCCC(O)CO` (stereo not given), the “activation” value was 0.424%. For `O=C(O)Cc1c(Cl)ccc(Cl)c1Cl`, the “activation” value was -0.775%. With `CCCCCC(=O)CC` the “activation” value was -0.935%. With `Cc1cc(C)c(C)c(C)c1` the “activation” value was -0.619%. With `CC1(C)CC(N)CC(C)(C)N1` the “activation” value was -0.673%. For `CCCCN=C(N)N=C(N)N`, the “activation” value was 0.941% [at 35.5 µM]. With `COc1cc(C(=O)NC2CCCNC2)cc(OC)c1OC` (stereo not given) the “activation” value was -0.248% [at 35.5 µM]. For `CCCC[O][Al]([O]CCCC)[O]CCCC`, the “activation” value was 0%. In the case of `CCCCCCCC(=O)N(C)C`, the “activation” value is reported as 0.162%. For `COC(=O)c1ccc(NC(C)=O)cc1OC`, the “activation” value was -1.11% [at 35.5 µM]. For `CC(C)(O)c1ccc(C(C)(C)O)cc1`, the “activation” value was 0.202%. In the case of `CCO/C=C1\N=C(c2ccccc2)OC1=O`, the “activation” value is reported as -0.428%. For `C=CC(=O)OCC[N+](C)(C)C`, the “activation” value was -0.739%. With `CCCC(=O)C(CC)Sc1ccoc1C` (stereo not given) the “activation” value was 0.604%. In the case of `Cc1ccc(OC(=O)CC(C)C)cc1`, the “activation” value is reported as -0.0158%. With `C/C=C/C(=O)CCCC` the “activation” value was -0.484%. In the case of `CC(C)(C)C(=O)NCCCC(=O)O`, the “activation” value is reported as -0.0272% [at 35.5 µM]. With `N#Cc1cc(NC(=O)C(=O)O)c(Cl)c(NC(=O)C(=O)O)c1` the “activation” value was 0.202% [at 35.5 µM]. With `Cc1ccc2cccnc2c1` the “activation” value was -0.0754%. With `CCCC(C)C(O)CC` (stereo not given) the “activation” value was 0.353%. For `CC(=O)SC[C@@H](C)C(=O)N1CCC[C@H]1C(=O)N[C@@H](Cc1ccccc1)C(=O)O`, the “activation” value was 0.516% [at 35.5 µM]. For `C/C(Cl)=C/CCl`, the “activation” value was -0.121%.

Source: PubChem BioAssay (Tox21)
On the % scale 0 is the no-effect control and ±100 the full control effect.
